Consider twelve molecules from PubChem BioAssay (Tox21).

Values joined by “and” are separate entries in the source; they are usually repeats but may differ in a detail not shown here. Identical values can stand only once. Results filed as inconclusive are left out. Some structures have more than one record in an assay (separate samples or runs), and their calls can disagree. Active and inactive are the calls of the source. Calls come from the whole dose curve; as a rule, active = well fitted curve in the direction sought with a large enough effect in the repeat runs; inconclusive = weak or mixed curves; inactive = no such curve, though single readings can be large; an effect the other way counts as inactive or inconclusive.

A short description of assay [1]: A CellTox Green Cytotoxicity Assay to monitor cytotoxicity in HEK293 cells - 40 hour (AID 1224871). Note: nearly all actives have a fitted effect of over 45% in size. The essentials: (§1)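 Read-out: fluorescence of a cell-impermeant cyanine dye staining DNA of dead cells, proportional to cytotoxicity. HEK293, 600 cells/well with reagent, compound (23 nL DMSO) added after 5 h; reads at 0, 8, 16, 24, 32, 40 h.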
Assay [2] is described as follows: qHTS RealTime-Glo MT Cell Viability Assay in HEK293 cells - 16 hour (AID 1224872). Note: nearly all actives have a fitted effect of over 50% in size. Note: potency is the fitted concentration of half-maximal effect. The essentials:
(§2)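 Luminescence generated by NanoLuc from substrate produced by living HEK293 cells served as the viability signal. Each value reflects the reading at its stated time point during continuous 40 h compound exposure at 37 C.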
(In general: qHTS replaces the single test concentration by a dilution series.)

A short description of assay [3]: qHTS RealTime-Glo MT Cell Viability Assay in HepG2 cells - 8 hour (AID 1224873). Note: nearly all actives have a fitted effect of over 55% in size. In outline: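 Real-time viability: cells seeded at 600 per well together with NanoLuc and cell-permeant prosubstrate, compounds added after 5 h incubation. Luminescence tracked at 0, 8, 16, 24, 32 and 40 h of exposure.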
Assay [4] can be described thus: qHTS RealTime-Glo MT Cell Viability Assay in HEK293 cells - 40 hour (AID 1224874). Note: nearly all actives have a fitted effect of over 50% in size. Note: potency is the fitted concentration of half-maximal effect. The note with it: RealTime-Glo luminescence; max response: stronger effect = lower value. In outline:
(§3)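 Luminescence readout at each listed time point; HEK293, 600 cells/well, RealTime-Glo MT reagent added with cells; compounds pinned (23 nL in DMSO) after 5 h at 37 C; continuous culture at 37 C.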

The nature of assay [5]: A CellTox Green Cytotoxicity Assay to monitor cytotoxicity in HEK293 cells - 24 hour (AID 1224875). Note: series mostly up to about 77 µM; nearly all actives have a fitted effect of over 45% in size. In outline:
as §1

Assay [6] in a line: A CellTox Green Cytotoxicity Assay to monitor cytotoxicity in HepG2 cells - 16 hour (AID 1224876). Note: nearly all actives have a fitted effect of over 45% in size. The essentials: (§4)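 HepG2, 600 cells/well premixed w/ CellTox Green; 5 h settle, 37 C/5% CO2; pintool cpd add (DMSO); 37 C, 40 h; fluorescence read at 0, 8, 16, 24, 32, 40 h.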
The nature of assay [7]: qHTS RealTime-Glo MT Cell Viability Assay in HepG2 cells - 32 hour (AID 1224877). Note: nearly all actives have a fitted effect of over 55% in size. In outline:
(§5)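 Tox21 10K library screened in qHTS format on HepG2 cells carrying RealTime-Glo reagents. Compounds were added after a 5 h preincubation, and the luminescent signal from continuous culture was measured repeatedly during 40 h treatment.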

Assay [8] is described as follows: A CellTox Green Cytotoxicity Assay to monitor cytotoxicity in HepG2 cells - 24 hour (AID 1224878). Note: nearly all actives have a fitted effect of over 45% in size. In outline:
as §4

Assay [9] can be described thus: A CellTox Green Cytotoxicity Assay to monitor cytotoxicity in HepG2 cells - 40 hour (AID 1224879). Note: nearly all actives have a fitted effect of over 40% in size. The essentials:
as §4

A short description of assay [10]: qHTS RealTime-Glo MT Cell Viability Assay in HEK293 cells - 0 hour (AID 1224880). In outline:
as §3

Assay [11] in a line: A CellTox Green Cytotoxicity Assay to monitor cytotoxicity in HEK293 cells - 32 hour (AID 1224881). Note: nearly all actives have a fitted effect of over 40% in size. The essentials: as §1
The nature of assay [12]: A CellTox Green Cytotoxicity Assay to monitor cytotoxicity in HepG2 cells - 0 hour (AID 1224882). Note: nearly all actives have a fitted effect of over 35% in size. Note: potency is the fitted concentration of half-maximal effect. The essentials: as §4
A short description of assay [13]: A CellTox Green Cytotoxicity Assay to monitor cytotoxicity in HepG2 cells - 32 hour (AID 1224883). Note: nearly all actives have a fitted effect of over 50% in size. The essentials:
as §4

The nature of assay [14]: A CellTox Green Cytotoxicity Assay to monitor cytotoxicity in HEK293 cells - 8 hour (AID 1224884). Note: nearly all actives have a fitted effect of over 35% in size. The essentials:
as §1

Assay [15] in a line: qHTS RealTime-Glo MT Cell Viability Assay in HepG2 cells - 16 hour (AID 1224885). Note: nearly all actives have a fitted effect of over 50% in size. The essentials: as §5
Assay [16] is described as follows: qHTS RealTime-Glo MT Cell Viability Assay in HEK293 cells - 24 hour (AID 1224886). Note: nearly all actives have a fitted effect of over 50% in size. Note: potency is the fitted concentration of half-maximal effect. In outline:
as §2

The nature of assay [17]: A CellTox Green Cytotoxicity Assay to monitor cytotoxicity in HEK293 cells - 16 hour (AID 1224888). Note: nearly all actives have a fitted effect of over 35% in size. In outline:
as §1

A short description of assay [18]: qHTS RealTime-Glo MT Cell Viability Assay in HepG2 cells - 0 hour (AID 1224889). Note: nearly all actives have a fitted effect of over 50% in size. The essentials: as §5
Assay [19] can be described thus: A CellTox Green Cytotoxicity Assay to monitor cytotoxicity in HepG2 cells - 8 hour (AID 1224890). Note: nearly all actives have a fitted effect of over 45% in size. In outline: as §4
Assay [20] in a line: qHTS RealTime-Glo MT Cell Viability Assay in HEK293 cells - 8 hour (AID 1224887). The essentials: as §3
% is set by controls: 0 for no effect and ±100 for the full control effect.

As for `Cc1c(N(C)C)c(=O)n(-c2ccccc2)n1C`, the Potency result in assay [1], in assay [2], in [5], in assay [6], in [8] and in assay [9] was “inactive” throughout. Besides, the Potency entry in [10], in assay [11], in [12], in assay [13], in assay [14] and in assay [15] was “inactive” throughout. The Potency entry in assay [16], in assay [17], in assay [18] and in [19] was “inactive” throughout. Further, the molecule was classed as inactive in [3] and in [7]. Also, the max response in [4] was 8.84% (inactive) and 0.672% (inactive) and 6.67% (inactive).

On to `O=C(O)CCCCC1CCSS1` (stereo not drawn), for which the Potency result in assay [1], in [2], in assay [5], in assay [6], in assay [8] and in assay [9] was “inactive” each time. In addition, the Potency entry in assay [10], in assay [11], in [12], in assay [13], in [14] and in assay [15] was “inactive” in each case. Further, the Potency entry in assay [16], in assay [17], in [18] and in [19] was “inactive” in each case. Besides, the call in assay [3] and in [7] was inactive. Moreover, the max response in [4] was 9.73% (inactive) and 12.3% (inactive) and 7.95% (inactive).

For the molecule `CC1=C(/C=C/C(C)=C/C=C/C(C)=C/C(=O)O)C(C)(C)CCC1`, the Potency entry in assay [1], in assay [2], in assay [5], in [6], in [8] and in assay [9] was “inactive” each time. Besides, the Potency entry in assay [10], in assay [11], in assay [12], in assay [13], in [14] and in assay [15] was “inactive” in each case. In addition, the Potency entry in assay [16], in assay [17], in [18] and in assay [19] was “inactive” each time. The molecule was called inactive in [3] and in assay [7]. In addition, the max response in assay [4] is -20% (inactive) and -18.8% (inactive) and -12.7% (inactive).

As to `OCCCc1ccccc1`, the Potency entry in [1], in assay [2], in assay [5], in assay [6], in assay [8] and in assay [9] was “inactive” throughout. Moreover, the Potency entry in [10], in assay [11], in [12], in assay [13], in assay [14] and in assay [15] was “inactive” each time. For the same molecule, the Potency entry in assay [16], in assay [17], in assay [18] and in assay [19] was “inactive” in each case. In addition, the outcome in [3] and in assay [7] was inactive. Further, the max response in [4] was 12.9% (inactive) and 2.88% (inactive).

In the case of `O=c1c(-c2ccc(O)cc2)coc2cc(O)cc(O)c12`, the Potency entry in assay [1], in assay [5], in assay [6], in assay [8], in assay [9] and in assay [10] was “inactive” in each case. Besides, the Potency result in assay [11], in assay [12], in assay [13], in assay [14], in assay [15] and in assay [17] was “inactive” throughout. For the same molecule, the Potency result in assay [18] and in [19] was “inactive” each time. The Potency is 21.9 µM (active) in [2]; 19.2 µM (active) and 19.5 µM (active) in [4]; 24.5 µM (active) in assay [16]. The call in assay [3] and in assay [7] was inactive.

For the molecule `COCC(C)N` (stereo not drawn), the Potency result in assay [1], in assay [2], in assay [5], in assay [6], in assay [8] and in assay [9] was “inactive” in each case. In addition, the Potency entry in assay [10], in assay [12], in [13], in [14], in [15] and in assay [16] was “inactive” in each case. The Potency entry in assay [20], in assay [17], in [18] and in assay [19] was “inactive” in each case. In addition, the result in assay [3] and in assay [7] was inactive. Moreover, the max response in [4] is 4.72% (inactive) and 4.68% (inactive).

For `NC(=O)OCC(COC(N)=O)c1ccccc1`, the Potency result in [1], in assay [2], in [5], in assay [6], in [8] and in assay [9] was “inactive” throughout. Further, the Potency entry in assay [10], in assay [11], in assay [12], in assay [13], in assay [14] and in assay [15] was “inactive” throughout. For the same molecule, the Potency result in [16], in assay [17], in assay [18] and in assay [19] was “inactive” each time. The result in [3] and in assay [7] was inactive. Further, the max response in assay [4] is 1.64% (inactive) and -0.593% (inactive).

Consider `COC(=O)c1ccc(C=O)cc1`, for which the Potency result in assay [1], in [2], in assay [5], in assay [6], in assay [8] and in [9] was “inactive” throughout. Further, the Potency entry in [10], in assay [11], in assay [12], in assay [13], in assay [14] and in [15] was “inactive” in each case. The Potency result in assay [16], in [17], in assay [18] and in [19] was “inactive” throughout. Moreover, the molecule was classed as inactive in assay [3] and in [7]. The max response in assay [4] was -13.1% (inactive) and 1.66% (inactive).

As for `CCCCCCCC(=O)OCC(O)CO` (stereo not drawn), the Potency entry in [1], in assay [2], in assay [5], in assay [6], in assay [8] and in assay [9] was “inactive” in each case. In addition, the Potency entry in [10], in assay [13], in assay [14], in assay [15], in assay [16] and in [20] was “inactive” each time. For the same molecule, the Potency result in assay [17], in assay [18] and in assay [19] was “inactive” throughout. Moreover, the result in [3] and in assay [7] was inactive. For the same molecule, the max response in [4] was 11.2% (inactive) and -0.735% (inactive). For the same molecule, in assay [12], the Potency entry was “inactive and 26.8 µM (active)”.

Turning to `C1CNCCN1`, the Potency entry in [1], in [2], in assay [5], in [6], in assay [8] and in assay [9] was “inactive” each time. The Potency result in assay [10], in [12], in assay [13], in assay [14], in assay [15] and in assay [16] was “inactive” throughout. Moreover, the Potency result in assay [20], in assay [17], in assay [18] and in [19] was “inactive” in each case. Also, the outcome in assay [3] and in assay [7] was inactive. Besides, the max response in assay [4] was 0.515% (inactive) and 0.916% (inactive).

Consider `CC(=O)/C=C/C1=C(C)CCCC1(C)C`, for which the Potency entry in assay [1], in assay [2], in assay [5], in [6], in assay [8] and in assay [9] was “inactive” each time. For the same molecule, the Potency result in [10], in [11], in [12], in assay [13], in assay [14] and in assay [15] was “inactive” in each case. In addition, the Potency entry in assay [16], in [17], in assay [18] and in assay [19] was “inactive” each time. The molecule was called inactive in [3] and in assay [7]. Also, the max response in assay [4] was -10% (inactive) and 2.42% (inactive) and 0.0931% (inactive).

Consider `O=[N+]([O-])c1ccc(O)cc1`, for which the Potency result in assay [1], in assay [2], in assay [5], in [6], in [8] and in assay [9] was “inactive” throughout. For the same molecule, the Potency result in assay [10], in [12], in assay [13], in [14], in [15] and in assay [16] was “inactive” throughout. For the same molecule, the Potency result in assay [20], in [17], in assay [18] and in [19] was “inactive” in each case. Further, the molecule was called inactive in assay [3] and in assay [7]. The max response in assay [4] is -24.7% (inactive) and -8.36% (inactive) and 4.76% (inactive).
